Measurements as given in PubChem BioAssay AID624167 (Sanford-Burnham Center for Chemical Genomics, 2012).

assay: Peg3 promoter luciferase inhibitors, potency, dose response, cell-based, HeLa, CREF/GAPDH counter-screen panel (AID 624167); conditions: CREF/GAPDH counter-screens; run 2, dose range 1, at 100 µM (top of the series)

SMILES | inhibition
O=c1cnnc(N/N=C/c2ccccn2)[nH]1 | 9.22%
COc1ccc(/C=C2\SC(=S)N(CCCC(=O)NNC(=O)c3ccccc3O)C2=O)cc1 | 72.3%
CCCCCCCNC(=O)C1(CC2CC(c3cccc(Br)c3)=NO2)CCNCC1 (stereo not drawn) | 99.3%
CCCCC(=O)NC(c1ccccc1)c1ccc2cccnc2c1O (stereo not drawn) | 45.2%
CCSc1nc2ccccc2n1C(=O)/C=C\c1ccc(OC)c(OC)c1 | 81.2%
O=C1C=CC(=O)N1c1ccc(-c2nc3ccccc3o2)cc1 | 90.3%
Cc1ccc(OCC(=O)c2cc(C)n(-c3ccccc3)c2C)c([N+](=O)[O-])n1 | 65.4%
COc1ccc(-n2c(O)c(/C=N/Nc3nc(C)cc(C)n3)c3ccccc3c2=O)cc1OC | -21.1%
NS(=O)(=O)c1ccc(CCNc2nn3c(-c4ccc(F)c(Cl)c4)cnc3s2)cc1 | 75.5%
O=C(NNC(=O)c1cccnc1SCc1cccc([N+](=O)[O-])c1)c1ccccn1 | -38.1%
CCOC(=O)c1c(SCCN2CCCCC2)n(-c2ccccc2)c(=S)n(-c2ccccc2)c1=O | 98%
CC1CC(C)C(=O)C(C(CC2CC(=O)NC(=O)C2)OC(=O)CC(=O)c2ccccc2)C1 (stereo not drawn) | 90.5%
N=c1n(CC(=O)c2ccc([N+](=O)[O-])cc2)c2ccccc2n1Cc1ccc(Cl)cc1 | 90.8%
Cc1ccccc1CNC(=O)C1CCCN(c2nnc(C)c3c(C)n(-c4ccccc4)nc23)C1 (stereo not drawn) | 94.8%
O=C(N/N=C\c1c(O)ccc2ccccc12)c1ccc(Cn2cccn2)o1 | 34.2%
CC(=O)c1ccc(-c2cnc3c(NC=O)cc(-c4ccccc4Oc4ccccc4)cn23)cc1 | 40%
Cc1ccc(C)c(S(=O)(=O)N2CCN(c3ncnc4sccc34)CC2)c1 | 61.2%

SMILES | inhibition
C=C1CC2(OC1=O)c1ccccc1CCc1ccccc12 | 99.7%
COCCCNC(=O)c1ccc(Cn2c(=O)c3ccccc3n(Cc3ccccc3C#N)c2=O)cc1 | 25.1%
CCCC(=O)NC(c1ccc(OC)cc1)c1ccc2cccnc2c1O (stereo not drawn) | 69%
CCCC(=O)NC(c1ccccc1)c1ccc2cccnc2c1O (stereo not drawn) | 39.4%
CC(C)(C)c1ccc(Oc2ccc(N)cc2)cc1 | 95.6%
Cc1ccc(NC(=S)NC(=O)c2ccc(F)cc2)cc1S(=O)(=O)Nc1ccccc1Cl | 55.6%
O=C(COc1ccc2c(c1)CCC2)Nc1ccccn1 | 94.9%
O=C(N/N=C/c1c(O)ccc2ccccc12)c1ccc(CO)nc1 | 3.42%
O=c1c2ccccc2sc2nc(CCl)nn12 | 99.3%
COc1ccc(Nc2ncnc3ccc(Br)cc23)c(OC)c1 | 93.7%
C=CCc1cccc(/C=N/NC(=O)C(C)Nc2cccc(C)c2)c1O (stereo not drawn) | 5.69%
O=C(CCSc1nc2ccccc2s1)N/N=C/c1c(O)ccc2ccccc12 | 0.467%
CN(C(=O)COC(=O)/C=C/c1cccc([N+](=O)[O-])c1)C1CCS(=O)(=O)C1 (stereo not drawn) | -31.8%
CN1C/C(=C/c2ccccc2[N+](=O)[O-])C(=O)/C(=C\c2ccccc2[N+](=O)[O-])C1 | 53.9%
COc1cc(/C=C2\SC(=Nc3ccccc3OC)NC2=O)ccc1O | 39.3%
O=C(O)c1ccc(N/N=C/c2ccc3nccnc3c2)cc1 | 99.2%
